Structures can show the parent of a compound that is named as a salt. ± gives the standard deviation.

The values below come from the supplement of paper PMC7530171.

This test relates to THP-1. The test can be described thus: THP-1 cell loss relative to DMSO control; higher = more host cell loss (toxicity); extreme values may be limits of the assay. The conditions noted are these: 10 µM; 4 days; infection: M. tuberculosis H37Rv. As to the method: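 OICR kinase inhibitor library screened in duplicate at 10 uM against M. tuberculosis-infected THP-1 macrophages, 4 days at 37 C. THP-1 cell loss (cytotoxicity or loss of adherence) was quantified from Hoechst-stained nuclei counts by high-content imaging and normalised to the 1% DMSO control; 100 = complete loss of host cells.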
For the compound `COc1ccc(CNC(=O)Nc2ncc([N+](=O)[O-])s2)cc1`, the THP-1 cell loss came out at 80.8 ± 27%.
The figure for `CC(C)CC(=O)Nc1n[nH]c2c1CN(C(=O)C1CCN(C)CC1)C2(C)C` is 100%.
Under `CS(=O)(=O)CCNCc1nc(-c2ccc3ncnc(Nc4ccc(OCc5cccc(F)c5)c(Cl)c4)c3c2)cs1` stands 37.5 ± 15%; under `O=C(O)c1ccc2c3c1cccc3c(=O)n1c3ccccc3nc21` [STO-609 acetic acid], 35.7 ± 5.5%; under `O=c1oc2c(O)c(O)cc3c(=O)oc4c(O)c(O)cc1c4c23` [Ellagic acid], 5.06 ± 7.2%.
Under `O=C(c1ccc(Nc2nccc(-c3cc4ccccc4s3)n2)cc1)N1CCC(N2CCCC2)CC1` stands 100%; under `NC(=O)c1ccc2nc(-c3ccc(Oc4ccc(Cl)cc4)cc3)[nH]c2c1` [Chk2 Inhibitor II], 48.8 ± 4.4%; under `O=C(NOCC1CC1)c1ccc(F)c(F)c1Nc1ccc(I)cc1Cl`, 100%.
The compound `O=C(C=Cc1ccccc1)NC(NC(=S)Nc1ccc(Cl)cc1)C(Cl)(Cl)Cl` (stereo unspecified) came in with a THP-1 cell loss of 63.6 ± 52%.
The figure for `S=C(NCc1ccc2c(c1)OCO2)N1CCN(c2ncnc3c2oc2ccccc23)CC1` is 20.7 ± 25%.
Under `CC1=C(C(=O)Nc2cc3cn[nH]c3cc2F)C(c2ccc(C(F)(F)F)cc2)CC(=O)N1` (stereo unspecified) stands 0%; under `O=C(NCCCNc1nc(Nc2cccc(NC(=O)N3CCCC3)c2)ncc1I)c1cccs1`, 100%; under `O=C(Nc1cccc(Cl)c1)Nc1ncc(CCNc2ncnc3ccsc23)s1`, 80.2 ± 4.3%.
The figure for `Cc1cc(C(=O)N2CCN(c3cccc(Cl)c3)CC2)n(-c2ccccc2)n1` is 23.2 ± 25%; for `CC(C)c1cnn2c(NCc3ccccc3)cc(NCCCCCCN)nc12` [BS-181 hydrochloride] it is 90.8 ± 13%.
Regarding `CCOc1cc2ncc(C#N)c(Nc3ccc(OCc4ccccn4)c(Cl)c3)c2cc1NC(=O)/C=C/CN(C)C` [Neratinib], the THP-1 cell loss was 55.4 ± 63%.
Consider `Cc1[nH]c(/C=C2\C(=O)Nc3cc(-c4ccccc4)ccc32)c(C)c1CCC(=O)O`, for which the THP-1 cell loss stood at 6.62 ± 9.4%.
The figure for `Cc1cnc(Nc2ccc(OCCN3CCCC3)cc2)nc1Nc1cccc(S(=O)(=O)NC(C)(C)C)c1` is 100%.
The figure for `CCN(CC)CC1CCN(c2ncc3ncnc(Nc4ccc(F)c(Cl)c4)c3n2)CC1` [BIBU 1361 dihydrochloride] is 100%; for `C=CC(=O)Nc1cc2c(Nc3ccc(F)c(Cl)c3)ncnc2cc1C#CC(C)(C)N1CCN(C)CC1` it is 100%.
Under `O=C1Cc2c([nH]c3ccc(Br)cc23)-c2ccccc2N1` [Kenpaullone] stands 100%.
The compound `NC(=O)Nc1cc(-c2cccc(F)c2)sc1C(=O)N[C@H]1CCCNC1` [AZD-7762 hydrochloride] displayed a THP-1 cell loss of 100%.
Under `CN1CCC(Nc2ncc3ncnc(Nc4ccc(F)c(Cl)c4)c3n2)CC1` [BIBX 1382 dihydrochloride] stands 17.8 ± 14%; under `O=C(Nc1c[nH]nc1-c1nc2ccc(CN3CCOCC3)cc2[nH]1)NC1CC1`, 100%; under `Cn1cc(/C=C2\C(=O)Nc3cccnc32)c2ccccc21`, 41.8 ± 0.73%.
Under `CC[C@@H]1C(=O)N(C)c2cnc(Nc3ccc(C(=O)NC4CCN(C)CC4)cc3OC)nc2N1C1CCCC1` stands 100%.
The figure for `CCN(CCO)CCCOc1ccc2c(Nc3cc(CC(=O)Nc4cccc(F)c4)[nH]n3)ncnc2c1` is 7.76 ± 6.5%; for `COc1ccc2c3n(c(=NC(=O)c4cccnc4)nc2c1OC)CCN3` it is 32.5 ± 0.91%; for `Nc1nccc(-c2ccc3noc(-c4ccc(Cl)cc4)c3c2)n1` [PIM 1 Inhibitor 2] it is 9.99 ± 7.3%.
In turn, `Cc1ccc(NC(=O)c2ccc(CN3CCN(C)CC3)cc2)cc1Nc1nc(-c2cccnc2)cs1` [Masitinib mesylate] returned a THP-1 cell loss of 62.9 ± 7.5%.
The figure for `O=C(NC[C@H](O)CO)c1ccncc1Nc1ccc(I)cc1F` is 100%; for `O=C1Cc2c([nH]c3ccc([N+](=O)[O-])cc23)-c2ccccc2N1` [Alsterpaullone] it is 100%.
The figure for `O=C1NC(=O)/C(=C/c2ccc(-c3ccc(F)cc3O)o2)S1` is 39.7 ± 23%; for `O=C1NC(=O)C(c2ccccc2[N+](=O)[O-])=C1Nc1ccc(O)c(Cl)c1` it is 3.73 ± 5.3%.
The compound `CN(C)CCOc1ccc(-c2nc(-c3ccncc3)c(-c3ccc4c(c3)CC/C4=N\O)[nH]2)cc1` yielded a THP-1 cell loss of 72.3 ± 11%.
The figure for `CN1CCC(CNc2ccc3ncc(-c4cccc(OC(F)(F)F)c4)n3n2)CC1` is 55.8 ± 30%.
